We go through 15 molecules from PubChem BioAssay (NCATS).

Records with an inconclusive call do not appear. Calls of active or inactive are those of the source. The call rests on the fitted dose curve; in most records, active means well fitted curve in the direction sought with a large enough effect; inconclusive means small, poorly fitted or top-dose-only effect, or another doubt; inactive means no such curve, though single readings can be large; an effect the other way counts as inactive or inconclusive.

Assay [1] in a line: Quantitative High-Throughput drug screen in 47 multiple myeloma cell lines against the NCATS MIPE library collection: KMM1_JCRB cell viability assay (AID 1918960). Further: nearly all actives have a fitted effect of over 30% in size. A digest of the protocol: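 Each line was plated at 500 cells/well and treated 48 h with library drugs. Viability came from CellTiter-Glo luminescence relative to DMSO and cell-free medium controls.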
A short description of assay [2]: Quantitative High-Throughput drug screen in 47 multiple myeloma cell lines against the NCATS MIPE library collection: Karpas417_ECACC cell viability assay (AID 1918961). The conditions noted are these: Karpas417 myeloma viability, CellTiter-Glo ATP luminescence, 48 h; viability (% of DMSO): at 45.8 µM (top of the series). The gist of the method:
(§1)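 Relative luminescence from CellTiter-Glo served as the viability signal, referenced to DMSO-treated (100%) and cell-free medium (0%) controls. Treatment lasted 48 hours at 37C with 500 cells per well.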

Assay [3] can be described thus: Quantitative High-Throughput drug screen in 47 multiple myeloma cell lines against the NCATS MIPE library collection: JIM3_ECACC cell viability assay (AID 1918963; further: nearly all actives have a fitted effect of over 35% in size). The gist of the method: as §1
A short description of assay [4]: Quantitative High-Throughput drug screen in 47 multiple myeloma cell lines against the NCATS MIPE library collection: INA6_PLB cell viability assay (AID 1918965; further: nearly all actives have a fitted effect of over 55% in size). A digest of the protocol: as §1
Assay [5] in a line: Quantitative High-Throughput drug screen in 47 multiple myeloma cell lines against the NCATS MIPE library collection: JJN3_DSMZ cell viability assay (AID 1918966; further: nearly all actives have a fitted effect of over 50% in size). A digest of the protocol:
(§2)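 Primary qHTS used for cherry-picking: cells at 500/well, library compounds for 48 h (37C, 5% CO2), luminescent ATP assay.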

The nature of assay [6]: Quantitative High-Throughput drug screen in 47 multiple myeloma cell lines against the NCATS MIPE library collection: H1112_PLB cell viability assay (AID 1918967; further: nearly all actives have a fitted effect of over 30% in size). The gist of the method: as §2
Assay [7] can be described thus: Quantitative High-Throughput drug screen in 47 multiple myeloma cell lines against the NCATS MIPE library collection: Karpas25_ECACC cell viability assay (AID 1918968; further: nearly all actives have a fitted effect of over 35% in size). A digest of the protocol: as §2
A short description of assay [8]: Quantitative High-Throughput drug screen in 47 multiple myeloma cell lines against the NCATS MIPE library collection: KMS27_JCRB cell viability assay (AID 1918970). Further: nearly all actives have a fitted effect of over 30% in size. The gist of the method: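 Viability inhibition screen, 48 h compound exposure, luminescent ATP read-out.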
Assay [9] in a line: Quantitative High-Throughput drug screen in 47 multiple myeloma cell lines against the NCATS MIPE library collection: KMS12BM_JCRB cell viability assay (AID 1918971). Further: nearly all actives have a fitted effect of over 35% in size. The gist of the method: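 Myeloma cells (500 per well) were exposed to MIPE 4.0 compounds by pin transfer and incubated 48 hours at 37C, 5% CO2. Viability was read as ATP by CellTiter-Glo luminescence, normalised to DMSO (100%) and media-only (0%) wells.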

Assay [10] is described as follows: Quantitative High-Throughput drug screen in 47 multiple myeloma cell lines against the NCATS MIPE library collection: KMS20_JCRB cell viability assay (AID 1918973). Further: nearly all actives have a fitted effect of over 45% in size. The gist of the method: as §2
Potency means the concentration at half of the fitted maximal effect.

For `CC(O)(CS(=O)(=O)c1ccc(F)cc1)C(=O)Nc1ccc(C#N)c(C(F)(F)F)c1` (stereo not given), the Potency in [1] was 2640 nM (active); in assay [2] it was 372 nM (active); in assay [3] it was 2960 nM (active); in assay [4] it was 590 nM (active); in assay [5], 4690 nM (active); in assay [6], 235 nM (active). Further, the Potency in assay [7] is 264 nM (active); in assay [8], 2350 nM (active); in [9], 23500 nM (active); in assay [10], 935 nM (active).
`Cn1c(CCCC(=O)O)nc2cc(N(CCCl)CCCl)ccc21`: the Potency result in [1], in assay [3] and in [8] was “inactive” each time. Also, the Potency in [4] is 18700 nM (active); in assay [9], 7430 nM (active).
As to `COC1(CS(=O)c2ccccc2)CCN(CCc2c[nH]c3ccc(F)cc23)CC1` (stereo not given), the Potency result in [2], in [3], in assay [5], in assay [6] and in [9] was “inactive” in each case. Also, the Potency in [7] is 9350 nM (active).
In the case of `C[C@@H]1O[C@@H](O[C@H]2C[C@@H](O)[C@]3(CO)[C@H]4[C@H](O)C[C@]5(C)[C@@H](C6=CC(=O)OC6)CC[C@]5(O)[C@@H]4CC[C@]3(O)C2)[C@H](O)[C@H](O)[C@H]1O`, the Potency is 41.8 nM (active) in assay [3]; 23.5 nM (active) in [4]; 105 nM (active) in assay [5]; 83.3 nM (active) in assay [6]; 37.2 nM (active) in [7]; 18.7 nM (active) in assay [8]. For the same molecule, the Potency in assay [9] is 66.2 nM (active); in [10], 23.5 nM (active).
For the molecule `Cc1sc2c(c1C)C(c1ccc(Cl)cc1)=N[C@@H](CC(=O)OC(C)(C)C)c1nnc(C)n1-2`, the Potency in [1] was 66.2 nM (active); in assay [3], 1660 nM (active); in [4] it was 29.6 nM (active); in assay [5] it was 296 nM (active); in assay [6] it was 6620 nM (active); in assay [7], 526 nM (active). For the same molecule, the Potency in assay [8] is 52.6 nM (active); in assay [9], 187 nM (active); in assay [10], 1180 nM (active).
Consider `O=C1CC[C@@]2(O)[C@H]3Cc4ccc(O)c5c4[C@@]2(CCN3CC2CC2)[C@H]1O5`, for which the Potency entry in [1], in [2], in assay [3], in [6], in [7] and in assay [8] was “inactive” each time. Further, the Potency in assay [4] is 8330 nM (active).
As for `COc1ccc(C(=O)c2c(C)n(CCN3CCOCC3)c3ccccc23)cc1`, the Potency result in [1], in [3], in assay [6], in assay [8] and in assay [9] was “inactive” each time.
On to `Cc1cc(SCc2sc(-c3ccc(C(F)(F)F)c(F)c3)nc2C)ccc1OCC(=O)O`, for which the Potency in assay [3] is 20900 nM (active); in assay [6], 20900 nM (active); in assay [7], 16600 nM (active). Also, in assay [5], the Potency result was “inactive”.
Take `C[C@@H]1[C@@H](C(=O)C[C@H]2O[C@@H]3O[C@]4(C)CC[C@@H]5[C@H](C)CC[C@@H]([C@H]2C)[C@@]35OO4)O[C@@H]2O[C@]3(C)CC[C@H]4[C@H](C)CC[C@@H]1[C@@]24OO3`: the Potency in assay [1] was 46.9 nM (active); in [3], 187 nM (active); in assay [4] it was 264 nM (active); in assay [5], 296 nM (active); in [6], 469 nM (active); in assay [7], 52.6 nM (active). Also, the results for the Potency in assay [8], in assay [9] and in [10] were 166 nM (active), 372 nM (active) and 469 nM (active), respectively.
Regarding `Cn1cc(C2=C(c3cn(C4CCN(Cc5ccccn5)CC4)c4ccccc34)C(=O)NC2=O)c2ccccc21`, the Potency is 4180 nM (active) in assay [1]; 8330 nM (active) in assay [3]; 4690 nM (active) in assay [4]; 14800 nM (active) in assay [5]; 10500 nM (active) in [6]; 8330 nM (active) in assay [7]. The results for the Potency in assay [8] and in assay [9] were 18700 nM (active) and 23500 nM (active), respectively.
With `N[C@@H](Cc1ccc(N(CCCl)CCCl)cc1)C(=O)O`, the Potency was 13200 nM (active) in assay [1]; 2960 nM (active) in assay [2]; 16600 nM (active) in [3]; 1320 nM (active) in assay [4]; 11800 nM (active) in [5]; 6620 nM (active) in assay [6]. In addition, the Potency in assay [7] was 13200 nM (active); in assay [8], 3720 nM (active); in assay [9], 16600 nM (active).
As to `COC[C@@H](NC(C)=O)C(=O)NCc1ccccc1`, the Potency entry in assay [1], in [3], in assay [5], in [6], in [8] and in assay [9] was “inactive” each time. Also, the Potency result in [10] is “inactive”.
As to `C[C@@H]1[C@@H](CC(C[C@H]2O[C@@H]3O[C@]4(C)CC[C@@H]5[C@H](C)CC[C@@H]([C@H]2C)[C@@]35OO4)C[S+](=O)([O-])c2ccc(COC(=O)N(C)C)cc2)O[C@@H]2O[C@]3(C)CC[C@H]4[C@H](C)CC[C@@H]1[C@@]24OO3` (stereo not given in full), the Potency in assay [1] is 105 nM (active); in assay [2], 132 nM (active); in [3], 264 nM (active); in assay [4] it was 235 nM (active); in [5] it was 148 nM (active); in assay [6], 209 nM (active). Also, the Potency in assay [7] is 118 nM (active); in assay [8], 187 nM (active); in assay [9] it was 148 nM (active); in assay [10], 264 nM (active).
Turning to `Cc1cccc(C)c1NC(=O)CN1CCCC1=O`, the Potency entry in assay [1], in assay [3], in assay [4], in [6], in [7] and in assay [8] was “inactive” in each case. In addition, in assay [9], the Potency result was “inactive”.
As for `CN(C)[C@@H]1C(=O)C(C(N)=O)=C(O)[C@@]2(O)C(=O)C3=C(O)c4c(O)cccc4[C@@](C)(O)[C@H]3C[C@@H]12`, the Potency result in assay [1], in assay [2], in assay [6], in assay [7] and in [8] was “inactive” in each case. Besides, the Potency in assay [9] is 4180 nM (active).
